Screens (PubChem)
Most compounds without a hit are left out; they make up all but 3.6% or so of the library.
3CLpro inhibitor: SARS-CoV 3CLpro protease inhibitors, primary screen, biochemical, quenched FRET. Replicase polyprotein 1ab (Severe acute respiratory syndrome coronavirus), P0C6X7. recombinant SARS-CoV 3CLpro, quenched FRET peptide cleavage. inhibition, % at 6 µM. actives 0.14% (n = 290,000); in the data active = inhibition above about 12%
BJeLR viability: MLPCN primary cell-based screen for lethality selective to Ras in HRASV12 cells; BJeLR (HRASV12) viability, CellTiter-Glo ATP luminescence, 48 h; inhibition, % (test concentration not listed); actives 0.17% (n = 300,000); AID 1554, 2009; in the data active = inhibition above about 50%; inconclusive = no clear call, values can overlap the other calls
BoNT-A LC inh2: BoNT/A light chain protease inhibitors, primary screen, biochemical, flow cytometry, MLPCN library | Botulinum neurotoxin type A light chain protease (Clostridium botulinum A str. ATCC 3502) | multiplex microsphere protease substrate cleavage | inhibition, % at 10 µM | actives 0.17% (n = 360,000) | AID 588499, 2011
Bead autofluor: flagged as autofluorescent in microsphere protease counterscreen. actives 3.1% (n = 360,000). compound autofluorescence counterscreen, microsphere flow cytometry; hits give high values. fluorescence intensity (concentration not given with the values); in the data active = fluorescence intensity above about 16000; inconclusive = no clear call, values can overlap the other calls
Anthrax LF inh2: Bacillus anthracis LF protease inhibitors, primary screen, biochemical, multiplex microsphere, MLPCN library. Lethal factor (Bacillus anthracis), P15917. multiplex microsphere protease cleavage assay. inhibition, % at 10 µM. actives 0.12% (n = 360,000)
Target sequence (P15917 whole entry, looked up): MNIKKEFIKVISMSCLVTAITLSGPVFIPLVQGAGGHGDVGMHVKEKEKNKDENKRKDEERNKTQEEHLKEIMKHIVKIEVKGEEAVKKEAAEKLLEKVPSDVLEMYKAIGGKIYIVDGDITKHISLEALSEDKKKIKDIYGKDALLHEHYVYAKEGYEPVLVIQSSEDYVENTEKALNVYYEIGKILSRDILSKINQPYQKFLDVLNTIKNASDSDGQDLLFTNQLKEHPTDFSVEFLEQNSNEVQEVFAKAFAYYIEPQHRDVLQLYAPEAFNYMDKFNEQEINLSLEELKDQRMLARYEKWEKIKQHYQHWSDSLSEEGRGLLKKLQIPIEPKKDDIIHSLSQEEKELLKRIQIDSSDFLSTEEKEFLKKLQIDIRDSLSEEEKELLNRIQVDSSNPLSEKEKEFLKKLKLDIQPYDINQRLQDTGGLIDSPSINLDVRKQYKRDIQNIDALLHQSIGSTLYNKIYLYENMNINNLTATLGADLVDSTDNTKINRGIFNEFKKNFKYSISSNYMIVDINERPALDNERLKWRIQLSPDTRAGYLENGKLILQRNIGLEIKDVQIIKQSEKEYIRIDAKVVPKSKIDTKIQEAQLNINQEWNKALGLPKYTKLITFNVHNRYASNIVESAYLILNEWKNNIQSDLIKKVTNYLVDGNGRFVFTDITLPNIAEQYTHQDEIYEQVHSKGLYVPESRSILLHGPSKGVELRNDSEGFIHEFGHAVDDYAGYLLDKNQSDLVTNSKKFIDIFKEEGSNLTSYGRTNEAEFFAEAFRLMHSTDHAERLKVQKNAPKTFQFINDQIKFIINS
BoNT-F LC inh: BoNT/F light chain protease inhibitors, primary screen, biochemical, flow cytometry, MLPCN library; Botulinum neurotoxin type F light chain protease (Clostridium botulinum); Multiplex microsphere protease cleavage assay; inhibition, % at 10 µM; actives 0.22% (n = 360,000); AID 588497, 2011; in the data active = inhibition above about 35%, passing the limit was not always enough; inconclusive = no clear call, values can overlap the other calls
Large screens that a line does not name were inactive. Cut-off read from the data, not from the text of the source, unless noted: active = inhibition above about 30%; inconclusive = no clear call, values can overlap the other calls; inactive = below that.

Cc1ccc(Cn2c(=S)[nH]c3ccc(N4CCOCC4)cc3c2=O)o1	none
Cc1onc(-c2ccccc2Cl)c1C(=O)O/N=C(\N)c1ccccc1	Bead autofluor 16593
CCOC(=O)/C=C1\CC(=O)Nc2cc(C)c(C)cc2N1	Bead autofluor 20731
COc1ccc(CCNC(=O)CSc2ncn[nH]2)cc1	Bead autofluor 19819
Cc1ccc(OC(C)C(=O)N(Cc2cccs2)C2CCS(=O)(=O)C2)cc1C (stereo not given)	BoNT-F LC inh inconclusive
O=c1[nH]cc(CCc2ccccc2)c(=O)[nH]1	none (no result: 3CLpro inhibitor, BJeLR viability)
Cn1c(C(=O)NCc2ccc3c(c2)OCO3)cc2sccc21	Bead autofluor 17632
O=[N+]([O-])c1cc(/C=N/OCc2c(Cl)cccc2Cl)ccc1N1CCOCC1	Bead autofluor 22744
Cc1c(NC(=O)c2ccc(N(C)S(C)(=O)=O)cc2)c(=O)n(-c2ccccc2)n1C	none (no result: BJeLR viability)
CC(C)CCn1cnc2c(NCc3ccccc3)ncnc21	Bead autofluor 24204
COc1ccc(NC(=O)c2sc3nc(Cc4ccccc4)cc(C(F)(F)F)c3c2N)cc1OC	none
O=C(Cn1cc([N+](=O)[O-])cn1)N1N=C(C(F)F)CC1(O)C(F)F (stereo not given)	Bead autofluor 22225
Cc1ccc(S(=O)(=O)N2CCN(S(=O)(=O)c3ccc(C)cc3)C3OCCOC32)cc1 (stereo not given)	Bead autofluor 16671
CSC(=NC#N)N1CCN(c2ccccc2)CC1	BoNT-A LC inh2 inconclusive, Bead autofluor 20884
COC(=O)c1c(S(N)(=O)=O)c2ccccc2n1C	Bead autofluor 21700
Cc1noc(C)c1S(=O)(=O)Nc1ccc2c(c1)C(=O)N([C@H](C)CO)C[C@H](C)[C@@H](CN(C)C(=O)NC1CCCCC1)O2	none (no result: 3CLpro inhibitor, BJeLR viability)
Cc1ccc(CNc2ncnc3c2cnn3-c2ccccc2)cc1	Bead autofluor 16965
CCC(=O)Nc1ccc(-c2nnc(SCC(=O)Nc3nccs3)n2C)cc1	Bead autofluor 19859
COc1cccc(C(=O)Nc2ccc(S(=O)(=O)NCc3ccco3)cc2)c1	Bead autofluor 24328
COc1ccc(OC)c(-c2csc3nnc(SCC(=O)Nc4ccc(NC(C)=O)cc4)n23)c1	Bead autofluor 20934
COc1ccc(NS(=O)(=O)c2ccc3oc(SC(C)C(N)=O)nc3c2)cc1 (stereo not given)	none
COC(=O)c1ccc(COC(=O)c2ccccc2OC)cc1	none
O=C(Nc1cccc(C(F)(F)F)c1)c1cc2c(=O)c3ccccc3oc2nc1C(F)(F)F	BoNT-A LC inh2 inconclusive, Bead autofluor 23568
COc1ccc(Nc2nc(C)nc3c2nnn3Cc2ccccc2Cl)c(OC)c1	none
CC(C)CN1C(=O)C(=O)N(CC(=O)c2ccc[nH]2)C1=O	none (no result: 3CLpro inhibitor)
CCN(C(=O)COc1cc(=O)n(CC)c2ccccc12)c1cc(Cl)ccc1OC	none
O=C(CCNS(=O)(=O)c1ccc(Cl)cc1)NCc1ccccn1	Bead autofluor 17910
COC(=O)C1=C(C)OC(N)=C(C#N)C1c1cc(OC)c(OCC(N)=O)cc1Cl (stereo not given)	BoNT-A LC inh2 inconclusive, Bead autofluor 23456
O=C(Nc1ccc(S(=O)(=O)N2CCCC2)cc1)c1cc(F)c(F)cc1Cl	Bead autofluor inconclusive
CSc1ccccc1NC(=O)CN(c1cccc(C)c1)S(C)(=O)=O	Bead autofluor 23782
Cc1nn(Cc2ccc(Cl)c(Cl)c2)c(C)c1NC(=O)c1noc2c1CCCCC2	BoNT-A LC inh2 inconclusive, Bead autofluor 17489
CCOC(=O)/C(C#N)=C/C=C1/C=CC=CN1C	Anthrax LF inh2 inconclusive, BoNT-F LC inh 38
CCC12CC1(C(=O)OC)C(=O)N1CCc3c([nH]c4ccccc34)C12 (stereo not given)	none (no result: 3CLpro inhibitor, BJeLR viability)
CC1(C)C/C(=N\O)c2cc3c(nc2C1)CCCC3	Bead autofluor 23918
Cc1c(CC(=O)O)c(=O)oc2c(C)c(OCc3ccc(F)cc3F)ccc12	none
Cc1csc(=O)n1CCC(=O)OCC(=O)NCc1ccccc1	none (no result: 3CLpro inhibitor, BJeLR viability)
